High-throughput results as filed in PubChem BioAssay.
This is a sample that favours compounds with a hit; in the whole collection about 6.9% have one here.
Cy5 interf NS3h – Cy5 fluorescence interference, HCV helicase counter-screen; Cy5-dT15 DNA with NS3h; actives lie on both sides; signal over control mean, under 1 quenches; fluorescence interference ratio at 100 µM; 16,000 compounds, 6% hits;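 active means compound fluorescence over control fluorescence at most 0.8, a quencher, or at least a set upper limit, an enhancer; inactive means ratio between 0.8 and the set upper limit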
HCV NS3h FP – hepatitis C NS3 helicase inhibition, primary screen | inhibition, % at 100 µM | NS3h Cy5-dT15 DNA binding, fluorescence polarization | 16,000 compounds, 1.6% hits;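 active means inhibition above the average over every tested compound plus 3 SD, cut at about 40% in these data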
Large screens that a line does not name were inactive.

CSc1ccc(/C=C/C(=O)c2ccc(NC(=O)c3cccs3)cc2)cc1	Cy5 interf NS3h 0.71
CCN(CC)CCCNC(=O)c1ccc(Cl)cc1	Cy5 interf NS3h 0.67
CC(NC(=O)CN(c1ccccc1)S(=O)(=O)c1ccccc1[N+](=O)[O-])c1ccccc1 (stereo not given)	Cy5 interf NS3h 0.68
CN1C(=O)/C(=N/OC(=O)c2cccc3ccccc23)c2ccccc21	none
O=S(=O)(Nc1ccc(Br)cc1)c1ccc(Cl)cc1	Cy5 interf NS3h 0.79
O=C(COc1ccc(Cl)cc1)Nc1nc(-c2ccc(Cl)cc2)cs1	none
Cc1[nH]c2ccccc2c1/C=N\NC(=O)c1cccnc1	none
CC(=O)c1ccc(-n2c(C)ccc2-c2ccccc2)cc1	none
O=C(/C=C/c1ccc([N+](=O)[O-])cc1)Nc1ccc2c(c1)OCO2	none
CCOc1ccc(N2C(=O)NC(=O)/C(=C\c3ccc(-c4ccc([N+](=O)[O-])cc4OC)o3)C2=O)cc1	none
COc1ccc(CN2CCN(S(C)(=O)=O)CC2)c(OC)c1	Cy5 interf NS3h 0.69
O=C(CN(c1ccccc1)S(=O)(=O)c1ccccc1[N+](=O)[O-])Nc1cccc(Cl)c1	none
O=C1NC(=O)N(c2ccc(Cl)cc2)C(=O)/C1=C\c1ccc(-c2ccccc2[N+](=O)[O-])o1	none
COc1ccc(CN2CCN(Cc3ccccc3OC)CC2)c(OC)c1	none
CCC(C)c1ccc(OCCOc2ccc(C=C3C(=O)NC(=S)NC3=O)cc2)cc1 (stereo not given)	HCV NS3h FP 46
Cc1ccc(NC(=O)/C=C\C(=O)O)cc1C	none
Cc1ccc(-c2cc3nc(C)c(Cl)c(=O)n3[nH]2)cc1	Cy5 interf NS3h 0.77
COc1ccc(C2Nc3ccc4ccccc4c3C3=C2C(=O)CC(C)(C)C3)cc1[N+](=O)[O-] (stereo not given)	none
COCCOC(=O)C1=C(C)NC(C)=C(C(=O)OCCOC)C1c1cn(-c2ccccc2)nc1-c1ccc(F)cc1	none
O=C(Nc1cccc2nsnc12)c1ccc(Cl)cc1Cl	none
COc1cccc(CN2CCN(S(C)(=O)=O)CC2)c1	Cy5 interf NS3h 0.77
COc1ccc(N(CC(=O)NCc2ccncc2)S(=O)(=O)c2ccc(OC)c(OC)c2)cc1	none
CCC(C)c1ccc(OCCOc2ccc(C=C3C(=O)NC(=S)NC3=O)cc2OC)cc1 (stereo not given)	none
CCOC(=O)N1CCN(C(=O)CN(c2ccc(C)cc2)S(=O)(=O)c2ccc(F)cc2)CC1	none
O=C1NC(=Nc2ccc(Br)cc2)S/C1=C\c1ccc(O)cc1	none
Cc1cc(Nc2ccccc2)n(C(=O)c2ccc([N+](=O)[O-])cc2)n1	Cy5 interf NS3h 0.74
O=c1c2c(nc3cc(-c4cccs4)[nH]n13)CCC2	none
O=C(Nc1ccc(Cl)cc1)Nc1ccc([N+](=O)[O-])cc1Br	none
O=c1oc(-c2ccccc2Cl)nc2ccc(-c3ccc4nc(-c5ccccc5Cl)oc(=O)c4c3)cc12	Cy5 interf NS3h 0.69
COc1cc(C=C2C(=O)NC(=S)NC2=O)ccc1OCCOc1ccc(C(C)(C)C)cc1	none
Brc1ccc(CN2CCN(Cc3cccnc3)CC2)cc1	none
CS(=O)(=O)N1CCN(C(=O)c2ccccc2F)CC1	Cy5 interf NS3h 0.696
O=C1NN(c2ccc(F)cc2)C(=O)/C1=C\c1ccc(-c2cccc(C(=O)O)c2)o1	none
Nc1ccc(Oc2ccc(N)c(N)c2)cc1	Cy5 interf NS3h 0.19
COc1ccccc1N(CC(=O)N1CCOCC1)S(=O)(=O)c1ccccc1	none
CC1(C)C/C(=N/N)c2cc(=O)[nH]nc2C1	none
N#Cc1ccccc1N=C1C(=O)Nc2ccccc21	none
COc1ccc(-c2nc3cc(NC(=S)NC(=O)c4ccco4)ccc3o2)cc1OC	none
COc1cc(/C=C(\C#N)C(=O)Nc2ccc(F)cc2)c([N+](=O)[O-])cc1OC	none
Cc1cc(Cl)ccc1NS(=O)(=O)c1ccc([N+](=O)[O-])cc1	none
CN(CCS(=O)(=O)OCC(F)(F)F)c1ccc(C=O)cc1	none
Cc1ccccc1C(=O)Nc1cccc(NC(=O)c2ccc(Cl)c([N+](=O)[O-])c2)c1	Cy5 interf NS3h 0.71
COc1ccc(NC(=O)COc2cccc3ccccc23)cc1	Cy5 interf NS3h 0.77
CCC(C)NC(=O)/C(=C\c1ccc(OC(C)=O)c(OC)c1)NC(C)=O (stereo not given)	none
COC(=O)CN(c1ccc(OC)cc1)S(=O)(=O)c1ccc(NC(C)=O)cc1	none
COc1ccc(-c2c(-c3ccc(Cl)cc3)nn(-c3ccccc3)c2N)cc1OC	none
O=C(Nc1cc(-c2ccc(F)cc2)[nH]n1)c1ccc(Br)cc1	none
Cc1cc(C)c(NC(=O)C(C)SCC(=O)Nc2ccc3ccccc3c2)c(C)c1 (stereo not given)	none
